In PubChem BioAssay (NCI):
Where “and” joins values, the source holds several entries; their conditions need not be identical. Identical values can stand only once. About 83,000 compounds went through this panel and 20% of them were active in at least one assay; those are over-represented in the sample as a whole.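 The endpoint reported here, percent growth, reads 100 for growth as untreated, 0 for no net growth and -100 for all cells dead.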 Calls of active or inactive are those of the source. The calls were made as follows: active = growth percent below 10; inactive = the rest.

Legend:
Assay in all cases: NCI-60 one-dose screen, 48 h (100 = growth as untreated, 0 = no growth, -100 = all killed)
Conditions in all cases: 10 µM unless noted
SR leukemia = test system: SR leukemia
RPMI-8226 leukemia = test system: RPMI-8226 leukemia
OVCAR-8 ovarian = test system: OVCAR-8 ovarian
OVCAR-4 ovarian = test system: OVCAR-4 ovarian
SK-OV-3 ovarian = test system: SK-OV-3 ovarian
IGROV1 ovarian = test system: IGROV1 ovarian
OVCAR-3 ovarian = test system: OVCAR-3 ovarian
HS 578T breast = test system: HS 578T breast
NCI/ADR-RES ovarian = test system: NCI/ADR-RES ovarian
T-47D breast = test system: T-47D breast
BT-549 breast = test system: BT-549 breast
MDA-MB-435 melanoma = test system: MDA-MB-435 melanoma
SW-620 colon = test system: SW-620 colon
MCF7 breast = test system: MCF7 breast
HCT-116 colon = test system: HCT-116 colon
HCC-2998 colon = test system: HCC-2998 colon
KM12 colon = test system: KM12 colon
OVCAR-5 ovarian = test system: OVCAR-5 ovarian

Compound	growth (SR leukemia)	growth (RPMI-8226 leukemia)	growth (OVCAR-8 ovarian)	growth (OVCAR-4 ovarian)	growth (SK-OV-3 ovarian)	growth (IGROV1 ovarian)	growth (OVCAR-3 ovarian)	growth (HS 578T breast)	growth (NCI/ADR-RES ovarian)	growth (T-47D breast)	growth (BT-549 breast)	growth (MDA-MB-435 melanoma)	growth (SW-620 colon)	growth (MCF7 breast)	growth (HCT-116 colon)	growth (HCC-2998 colon)	growth (KM12 colon)	growth (OVCAR-5 ovarian)
CCC(C)C1(C2CCCC2)NC(=O)NC1=O (stereo not drawn)	92% (inactive)	93.9% (inactive) and 106% (inactive)	108% (inactive) and 99.9% (inactive)	102% (inactive)	99.7% (inactive) and 109% (inactive)	117% (inactive) and 119% (inactive)	106% (inactive) and 115% (inactive)	107% (inactive) and 103% (inactive)	109% (inactive) and 104% (inactive)	97.1% (inactive) and 98.3% (inactive)	107% (inactive)	121% (inactive) and 102% (inactive)	112% (inactive) and 98.9% (inactive)	99.3% (inactive) and 97.3% (inactive)	100% (inactive) and 112% (inactive)	103% (inactive) and 102% (inactive)	106% (inactive) and 111% (inactive)	
CNC(=O)c1cc(Oc2ccc(NC(=O)Nc3ccc(Cl)c(C(F)(F)F)c3)cc2)ccn1	-8.61% (active) and 23.9% (inactive)	-11.5% (active) and -19.3% (active)		26.2% (inactive) and 25.2% (inactive)	-20.9% (active) and 12.5% (inactive)	-24.8% (active) and -70.7% (active)	18.9% (inactive) and 3.16% (active)	-8.13% (active)	-10.9% (active) and -12.5% (active)	-8.57% (active) and 7.49% (active)	-1.7% (active) and 24.4% (inactive)	-27.3% (active) and -35.2% (active)	13.5% (inactive) and 5.39% (active)	2.9% (active) and 3.7% (active)	0.741% (active) and 9.24% (active)	-25.4% (active)	2.65% (active) and -14.7% (active)	16.6% (inactive) and 15.4% (inactive)
Cc1cc(N=Nc2ccc(C)c(N=Nc3cc(C)c(N)cc3N)c2)c(N)cc1N	97.9% (inactive) and 35.1% (inactive)	43.6% (inactive) and 88.2% (inactive)	98.9% (inactive) and 102% (inactive)	86.6% (inactive) and 75.5% (inactive)	91% (inactive) and 95.2% (inactive)	36.8% (inactive) and 53.5% (inactive)	89.3% (inactive) and 63.1% (inactive)	89.4% (inactive) and 88.8% (inactive)	92.4% (inactive) and 84% (inactive)	77.5% (inactive) and 82.6% (inactive)	94.2% (inactive)	100% (inactive) and 12% (inactive)	94.8% (inactive) and 48.4% (inactive)	66.9% (inactive) and 19.4% (inactive)	84.3% (inactive) and 58.3% (inactive)	105% (inactive) and 91% (inactive)	90.6% (inactive) and 39.6% (inactive)	
Cn1c(=O)c2[nH]c(CCCCCCCCc3nc4ccccc4[nH]3)nc2n(C)c1=O	43.5% (inactive) and 45.4% (inactive)	52.2% (inactive)	58.9% (inactive) and 69.2% (inactive)	23.5% (inactive) and 50.2% (inactive)		100% (inactive) and 85.9% (inactive)	88.1% (inactive) and 66.6% (inactive)	109% (inactive) and 85.6% (inactive)	87.6% (inactive) and 94.4% (inactive)	46.6% (inactive) and 44% (inactive)	46.1% (inactive) and 54.1% (inactive)	37% (inactive) and 52.2% (inactive)	91.7% (inactive) and 91.2% (inactive)	45.2% (inactive) and 50.7% (inactive)	40.9% (inactive) and 56% (inactive)	59.2% (inactive) and 86.5% (inactive)	83.6% (inactive) and 91.1% (inactive)	
O[C@H](c1cc(C(F)(F)F)nc2c(C(F)(F)F)cccc12)[C@@H]1CCCCN1	11.7% (inactive)	70.1% (inactive) and 79.2% (inactive)		69.7% (inactive) and 59.8% (inactive)	79.1% (inactive) and 74.6% (inactive)	47.8% (inactive) and 46.4% (inactive)	68.1% (inactive) and 55% (inactive)	66.3% (inactive) and 63% (inactive)	65.7% (inactive) and 56.1% (inactive)	43.6% (inactive) and 64% (inactive)	65.1% (inactive) and 74.8% (inactive)	64.2% (inactive) and 69% (inactive)	71% (inactive) and 74.1% (inactive)	21.3% (inactive) and 13.3% (inactive)	44.1% (inactive) and 45.2% (inactive)	74.5% (inactive) and 54.9% (inactive)	50.7% (inactive) and 43.8% (inactive)	79.5% (inactive) and 69.3% (inactive)
CCN(CC)CCCC(C)N(Cc1ccccc1)CC(O)c1ccc(Cl)cc1 (stereo not drawn)	119% (inactive) and 98.1% (inactive)	99.9% (inactive) and 96.7% (inactive)	105% (inactive) and 102% (inactive)	116% (inactive) and 112% (inactive)	94.4% (inactive) and 102% (inactive)	113% (inactive) and 101% (inactive)	109% (inactive) and 100% (inactive)	93.8% (inactive) and 111% (inactive)	108% (inactive) and 98.3% (inactive)		110% (inactive) and 102% (inactive)	116% (inactive) and 107% (inactive)	98.8% (inactive) and 113% (inactive)	105% (inactive) and 99.3% (inactive)	102% (inactive) and 100% (inactive)		103% (inactive) and 101% (inactive)	
C=C1C(=O)O[C@H]2[C@H]1CC/C(COC(=O)NC1CCC(O)CC1)=C\CC[C@@]1(C)O[C@@H]21 (stereo partly drawn)	27.3% (inactive) and 23.4% (inactive)	61.4% (inactive) and 54.9% (inactive)		77.8% (inactive) and 76% (inactive)	103% (inactive) and 104% (inactive)	97.4% (inactive) and 78.2% (inactive)	44.5% (inactive) and 46.5% (inactive)	92% (inactive) and 87.6% (inactive)	99.8% (inactive) and 100% (inactive)	59.6% (inactive) and 47.6% (inactive)	83.3% (inactive) and 79.1% (inactive)	58.4% (inactive) and 54.8% (inactive)	27.4% (inactive) and 30.1% (inactive)	75.2% (inactive) and 66.7% (inactive)	41.5% (inactive) and 33% (inactive)			83.9% (inactive) and 83.6% (inactive)
CC[N+](CC)(CC(=O)Nc1c(C)cccc1C)Cc1ccccc1	92.4% (inactive)	74% (inactive) and 113% (inactive)	95.2% (inactive) and 105% (inactive)	80.4% (inactive) and 105% (inactive)	102% (inactive) and 107% (inactive)	85.4% (inactive) and 94.5% (inactive)	104% (inactive) and 109% (inactive)	109% (inactive)	90.3% (inactive) and 102% (inactive)	86.9% (inactive) and 95.1% (inactive)	63.8% (inactive) and 106% (inactive)	94.7% (inactive) and 99.3% (inactive)	90.1% (inactive) and 97.1% (inactive)	95.7% (inactive) and 99.8% (inactive)	97.3% (inactive) and 100% (inactive)	102% (inactive)	101% (inactive) and 88.9% (inactive)	
O=C(O)CSCc1nc2ccccc2[nH]1	96.5% (inactive)	94% (inactive)		107% (inactive)	113% (inactive)	109% (inactive)	106% (inactive)	102% (inactive)	101% (inactive)	104% (inactive)	108% (inactive)	115% (inactive)	103% (inactive)	96.4% (inactive)	107% (inactive)	103% (inactive)	111% (inactive)	110% (inactive)
Clc1nc(Oc2ccccc2)nc(-c2cn(-c3ccccc3)c3ccccc23)n1	-31.7% (active)	49.1% (inactive)		98.8% (inactive)	103% (inactive)	28.3% (inactive)	7.87% (active)	44.1% (inactive)	84.9% (inactive)		96.9% (inactive)	38.2% (inactive)	12.4% (inactive)	88.5% (inactive)	58.5% (inactive)	74.4% (inactive)	89.6% (inactive)	101% (inactive)
O=[N+]([O-])c1ccccc1/C=N\Nc1ccccc1	98.5% (inactive) and 51.8% (inactive)	77.5% (inactive) and 95.6% (inactive)		82.2% (inactive) and 86.3% (inactive)		74.4% (inactive) and 59.1% (inactive)	94.5% (inactive) and 92.7% (inactive)	90.3% (inactive) and 118% (inactive)	73.3% (inactive) and 75.6% (inactive)	48.2% (inactive) and 57.9% (inactive)	91.1% (inactive) and 97.8% (inactive)	88.8% (inactive) and 83.6% (inactive)	95% (inactive) and 93.3% (inactive)	66.3% (inactive) and 69.4% (inactive)	79.2% (inactive) and 84.5% (inactive)			91.1% (inactive) and 89.2% (inactive)
